Compounds without any hit were thinned out: in the full panel of roughly 83,000, 20% have a hit.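 Step 1: grow cells in 96-well plates. Step 2: add test compound at a single concentration. Step 3: incubate 48 h. Step 4: record percent growth.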 The source made the active and inactive calls. The calls were made as follows: active = growth percent below 10; inactive = the rest.
How the values were obtained:
Test in all cases: NCI-60 one-dose screen, 48 h (100 = growth as untreated, 0 = no growth, -100 = all killed)
Conditions in all cases: 10 µM unless noted
HCT-15 colon = system: HCT-15 colon
HT29 colon = system: HT29 colon
SNB-75 CNS = system: SNB-75 CNS
SNB-19 CNS = system: SNB-19 CNS
U251 CNS = system: U251 CNS
PC-3 prostate = system: PC-3 prostate
SK-MEL-5 melanoma = system: SK-MEL-5 melanoma
UACC-62 melanoma = system: UACC-62 melanoma
SK-MEL-28 melanoma = system: SK-MEL-28 melanoma
SK-MEL-2 melanoma = system: SK-MEL-2 melanoma
EKVX NSCLC = system: EKVX NSCLC
SN12C renal = system: SN12C renal
UO-31 renal = system: UO-31 renal
TK-10 renal = system: TK-10 renal
ACHN renal = system: ACHN renal
CAKI-1 renal = system: CAKI-1 renal
CCRF-CEM leukemia = system: CCRF-CEM leukemia
MOLT-4 leukemia = system: MOLT-4 leukemia
A498 renal = system: A498 renal

Measured: growth

C/C(=N\Nc1ccc(C(=O)O)cc1)c1cnn(-c2cc(=O)[nH]c3ccc(C)cc23)c1C
inactive: HCT-15 colon 97.4% | HT29 colon 100% | SNB-75 CNS 91.9% | SNB-19 CNS 97.5% | U251 CNS 102% | PC-3 prostate 88.8% | SK-MEL-5 melanoma 97.9% | UACC-62 melanoma 91.5% | SK-MEL-28 melanoma 107% | SK-MEL-2 melanoma 106% | EKVX NSCLC 93% | SN12C renal 92.6% | UO-31 renal 67.9% | TK-10 renal 104% | ACHN renal 99.4% | CAKI-1 renal 89.7% | CCRF-CEM leukemia 93% | MOLT-4 leukemia 97.8%

CNc1nc2ccccc2n2c(-c3ccc(O)c(O)c3)cnc12
inactive: SNB-19 CNS 27.5% | PC-3 prostate 31.7% | SK-MEL-28 melanoma 23.3% | EKVX NSCLC 16.3% | TK-10 renal 62.8% | A498 renal 92.4% | CCRF-CEM leukemia 14.9% | MOLT-4 leukemia 11%
active: HCT-15 colon 5.19% | HT29 colon 2.27% | SNB-75 CNS -15.5% | U251 CNS 6.12% | SK-MEL-5 melanoma -23.6% | UACC-62 melanoma 4.77% | SK-MEL-2 melanoma 3.66% | UO-31 renal 1.12% | ACHN renal 6.64% | CAKI-1 renal 3.52%

C/C(=N/O)c1ccc(NC(=O)CSc2nnc(-c3ccc(-c4nc5ccc(Cl)cc5[nH]4)cc3)o2)cc1
active: SNB-75 CNS -27.5% | SNB-19 CNS -86.7% | U251 CNS -95.8% | PC-3 prostate -22.4% | SK-MEL-5 melanoma -60.4% | UACC-62 melanoma -86.6% | SK-MEL-28 melanoma -100% | SK-MEL-2 melanoma -26% | SN12C renal -33.9% | MOLT-4 leukemia 2.09%
inactive: HCT-15 colon 78.1% | HT29 colon 31.4% | EKVX NSCLC 13.4% | UO-31 renal 104% | TK-10 renal 99.5% | ACHN renal 45.5% | CAKI-1 renal 60.2% | A498 renal 160% | CCRF-CEM leukemia 34.5%

CC[C@]12C=CCN3CC[C@]4(C(=C(C(=O)OC)C1)Nc1cc(OC)c([C@@H]5[C@H]6O[C@H]6[C@@]6(CC)CC(C(=O)OC)=C7Nc8cc(O)ccc8[C@@]78CCN5[C@@H]68)cc14)[C@@H]32
active: HCT-15 colon -77.2% | HT29 colon -27.1% | U251 CNS -38.2% | SK-MEL-5 melanoma -96.1% | UACC-62 melanoma -71.9% | SK-MEL-28 melanoma -21.8% | SK-MEL-2 melanoma -67.3% | EKVX NSCLC 6.25% | SN12C renal -30.1% | UO-31 renal -4.18% | ACHN renal 1.9% | CCRF-CEM leukemia -5.67% | MOLT-4 leukemia -11.5%
inactive: SNB-75 CNS 27.3% | SNB-19 CNS 21.6% | PC-3 prostate 13.5% | CAKI-1 renal 11.7%

COc1ccc(N=Nc2c(N)nn3c(-c4ccc(F)cc4)ccnc23)cc1
inactive: HCT-15 colon 54% | HT29 colon 58.6% | SNB-75 CNS 110% | SNB-19 CNS 97.1% | U251 CNS 69.8% | PC-3 prostate 82.2% | SK-MEL-5 melanoma 91.1% | UACC-62 melanoma 71.3% | SK-MEL-28 melanoma 63.1% | SK-MEL-2 melanoma 102% | EKVX NSCLC 80.4% | SN12C renal 89% | UO-31 renal 99.6% | TK-10 renal 106% | ACHN renal 110% | CAKI-1 renal 94.5% | A498 renal 108% | CCRF-CEM leukemia 59.9% | MOLT-4 leukemia 85.5%

O=C(CSc1nc2sc3c(c2c(=O)n1-c1ccc(Cl)cc1)CCCC3)NNC(=O)c1ccc(Br)cc1
inactive: HCT-15 colon 73.9% | HT29 colon 100% | SNB-75 CNS 82.7% | SNB-19 CNS 24.8% | U251 CNS 26.6% | PC-3 prostate 71.8% | SK-MEL-5 melanoma 74.2% | UACC-62 melanoma 36.6% | SK-MEL-28 melanoma 78.8% | SK-MEL-2 melanoma 99.1% | EKVX NSCLC 60.9% | SN12C renal 46% | UO-31 renal 62.3% | TK-10 renal 139% | ACHN renal 91.2% | CAKI-1 renal 71.4% | A498 renal 127% | CCRF-CEM leukemia 61.2% | MOLT-4 leukemia 73.2%

COc1ccc(-c2nc3ccccc3n2CC(=O)N=Nc2c(O)[nH]c3ccc(OC)cc23)cc1
active: HT29 colon 0.298% | CAKI-1 renal -53.5%
inactive: HCT-15 colon 43.7% | SNB-75 CNS 73% | SNB-19 CNS 95.1% | U251 CNS 96.6% | PC-3 prostate 64.8% | SK-MEL-5 melanoma 22.9% | UACC-62 melanoma 81.6% | SK-MEL-28 melanoma 81.2% | SK-MEL-2 melanoma 23.9% | EKVX NSCLC 77.8% | SN12C renal 58.7% | UO-31 renal 68.5% | TK-10 renal 43.8% | ACHN renal 10.1% | A498 renal 88.3% | CCRF-CEM leukemia 62.9% | MOLT-4 leukemia 35.8%

COc1ccc2c(c1)C(=O)N(C)C2C1c2c(cc3c(c2OC)OCO3)CCN1C (configuration not stated)
inactive: HCT-15 colon 22.5% | HT29 colon 33.2% | SNB-75 CNS 37.3% | SNB-19 CNS 49.1% | U251 CNS 42.7% | PC-3 prostate 46.9% | SK-MEL-5 melanoma 24.9% | UACC-62 melanoma 26.8% | SK-MEL-28 melanoma 55.9% | SK-MEL-2 melanoma 57.5% | EKVX NSCLC 62.6% | SN12C renal 76.9% | TK-10 renal 78.6% | ACHN renal 46.5% | CAKI-1 renal 31.6% | A498 renal 91.5% | CCRF-CEM leukemia 66.3% | MOLT-4 leukemia 46.4%

Reference: PubChem BioAssay (NCI)
